PubChem BioAssay AID1159580 (chemical genetic matrix, 2015)
“And” between values parts separate entries of the source, which are not always exact repeats. Equal values may be shown once. About 2,000 (36%) of roughly 5,500 compounds were called active. Roughly 18% stayed inconclusive and do not appear here. Rule as the data show it: active = normalized growth mostly below about 0.91 (no sharp cut-off); inconclusive = no clear call, values can overlap the other calls; inactive = mostly above about 0.92. The list shows a part of the results.

Assay: chemical genetic growth profiling, strain panel (AID 1159580);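 also: tested at 20 µM; growth read once vehicle control cultures reached saturation at 30 °C; 1 = growth at the plate median or of vehicle wells; lower values mean less growth of the strain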
Conditions: S. cerevisiae deletion strains, growth OD

Measured: normalized growth

CC(=O)[C@@]1(O)CCC2C3C[C@H](C)C4=CC(=O)C=CC4(C)[C@@]3(F)[C@@H](O)C[C@@]21C (stereo partly drawn)
inactive: locus YAL013W, strain DEP1, active compounds read low 0.995 | locus YAL021C, strain ccr4, active compounds read low 0.965 | locus YAL026C, strain drs2, active compounds read low 0.966 | locus YAL030W, strain snc1, active compounds read low 0.961 | locus YBL061C, strain skt5, active compounds read low 0.976 | locus YBR009C, strain hhf1, active compounds read low 0.931 | locus YBR021W, strain FUR4, active compounds read low 0.99 | locus YBR023C, strain chs3, active compounds read low 0.969 | locus YBR171W, strain sec66, active compounds read low 0.973 | locus YBR229C, strain ROT2, active compounds read low 1.01 | locus YBR231C, strain swc5, active compounds read low 0.975 | locus YBR279W, strain paf1, active compounds read low 0.98 | locus YCL011C, strain gbp2, active compounds read low 0.964 | locus YCL016C, strain dcc1, active compounds read low 0.963 | locus YCL029C, strain bik1, active compounds read low 0.997 | locus YCL069W, strain vba3, active compounds read low 0.979 | locus YCR088W, strain abp1, active compounds read low 0.973 | locus YDL005C, strain med2, active compounds read low 0.962 | locus YDL035C, strain GPR1, active compounds read low 0.986 | locus YDL040C, strain nat1, active compounds read low 0.983 | locus YDL074C, strain BRE1, active compounds read low 0.981 | locus YDL101C, strain DUN1, active compounds read low 1.02 | locus YDL134C, strain PPH21, active compounds read low 0.99 | locus YDL185W, strain tfp1, active compounds read low 1.03 | locus YDL192W, strain arf1, active compounds read low 1.01 | locus YDR001C, strain nth1, active compounds read low 0.977 | locus YDR069C, strain doa4, active compounds read low 0.969 | locus YDR101C, strain arx1, active compounds read low 0.971 | locus YDR137W, strain rgp1, active compounds read low 0.975 | locus YDR150W, strain NUM1, active compounds read low 0.991 | locus YDR159W, strain sac3, active compounds read low 0.929 | locus YDR162C, strain NBP2, active compounds read low 0.984 | locus YDR195W, strain ref2 0.98 | locus YDR297W, strain sur2, active compounds read low 0.975 | locus YDR318W, strain mcm21, active compounds read low 1.01 | locus YDR334W, strain swr1, active compounds read low 0.976 | locus YDR335W, strain msn5, active compounds read low 0.965 | locus YDR388W, active compounds read low 1.01 | locus YDR392W, strain spt3, active compounds read low 0.936 | locus YDR502C, strain sam2, active compounds read low 1.01 | locus YEL003W, strain gim4, active compounds read low 0.971 | locus YEL037C, strain rad23, active compounds read low 0.975 | locus YEL061C, strain CIN8 (second series), active compounds read low 0.962 | locus YEL061C, strain CIN8, active compounds read low 0.989 | locus YER015W, strain faa2, active compounds read low 0.977 | locus YER016W, strain bim1, active compounds read low 0.933 | locus YER110C, active compounds read low 1.02 | locus YER111C, strain swi4, active compounds read low 0.969 | locus YER155C, strain BEM2 (second series), active compounds read low 1.03 | locus YER155C, strain BEM2, active compounds read low 1.01 | locus YER167W, strain BCK2, active compounds read low 0.988 | locus YFR010W, strain ubp6, active compounds read low 0.953 | locus YGL078C, strain dbp3, active compounds read low 1 | locus YGL086W, strain mad1, active compounds read low 0.985 | locus YGL167C, strain pmr1, active compounds read low 0.977 | locus YGL173C, strain kem1, active compounds read low 0.976 | locus YGL227W, strain vid30, active compounds read low 0.988 | locus YGL240W, strain doc1, active compounds read low 0.955 | locus YGL248W, strain PDE1, active compounds read low 1.01 | locus YGL253W, strain hxk2, active compounds read low 0.961 | locus YGR078C, strain PAC10, active compounds read low 1 | locus YGR135W, strain pre9, active compounds read low 1.05 | locus YGR252W, strain gcn5, active compounds read low 1.08 | locus YHR013C, strain ard1, active compounds read low 0.905 | locus YHR027C, strain rpn1, active compounds read low 0.971 | locus YHR030C, strain SLT2, active compounds read low 0.979 and 0.988 | locus YHR079C, strain IRE1 (second series), active compounds read low 1.01 | locus YHR079C, strain IRE1, active compounds read low 0.971 | locus YHR094C, strain hxt1, active compounds read low 1.01 | locus YHR129C, strain ARP1, active compounds read low 1.01 | locus YHR142W, strain chs7, active compounds read low 0.96 | locus YHR200W, strain rpn10, active compounds read low 1.01 | locus YIL066C, strain RNR3, active compounds read low 0.996 | locus YIL073C, strain SPO22, active compounds read low 1.02 | locus YIL125W, strain kgd1, active compounds read low 1 | locus YIR030C, strain dcg1, active compounds read low 1 | locus YJL092W, strain hpr5, active compounds read low 0.983 | locus YJL095W, strain BCK1 (second series), active compounds read low 0.985 | locus YJL095W, strain BCK1, active compounds read low 1.02 and 0.999 | locus YJL115W, strain asf1, active compounds read low 0.954 | locus YJL129C, strain trk1, active compounds read low 0.968 | locus YJL134W, strain LCB3, active compounds read low 1.01 | locus YJL154C, strain vps35, active compounds read low 0.984 | locus YJL164C, strain tpk1, active compounds read low 0.937 | locus YJL166W, strain qcr8, active compounds read low 0.979 | locus YJL168C, strain set2, active compounds read low 1 | locus YJL187C, strain SWE1 (second series), active compounds read low 1.02 | locus YJR043C, strain POL32, active compounds read low 0.99
